USP2a inh: blocks human ubiquitin-specific protease USP2a. O75604. USP2 core, Ub-CHOP2 coupled fluorogenic reporter, 485/531. Potency, µM (series often up to 38.3 µM), actives largely listed as inhibitors. 0.01% of 330,000 active. AID 463254
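Deubiquitinase activity read as fluorescence (485/531 nm) after Ub-CHOP2 cleavage activates the enterokinase reporter on its substrate; USP2 core 10nM, Ub-CHOP2 and substrate 25nM each, 30min compound preincubation then 60min RT; data normalized to NEM, curves fitted.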
USP1 inh: blocks the human USP1/UAF1 deubiquitinase complex; O94782; recombinant USP1/UAF1, Ub-Rhodamine cleavage fluorescence; Potency, µM (highest dose often 57.1 µM), usual class: inhibitors; 0.23% of 390,000 active; AID 743255; also: nearly all actives have a fitted effect of over 60% in size
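USP1/UAF1 complex at 1 nM was preincubated with compound for 15 min at room temperature, then Ub-Rho substrate (150nM final) was added. Fluorescence (480/540 nm) was read kinetically, 6 reads every 60 seconds.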
S2 tox: viability counter-screen for ATXN expression inhibitors; S2 cells (HEK-293 line with an ATXN2-luciferase reporter) viability, CellTiter-Fluor protease fluorescence, 24 h; Potency, µM (doses to about 56.7 µM), hits mostly cytotoxic; 0.49% of 400,000 active; AID 651635; also: nearly all actives have a fitted effect of over 40% in size
IL1B secr inh: inhibitors of inflammasome signaling (IL-1 beta secretion). THP-1 LPS/ATP IL-1B secretion, AlphaLISA, 16 h; active compounds read low. activity change, % at 57.5 µM. 4.7% of 360,000 active. AID 743279; in the data active = activity change below about -50%; inconclusive = mostly about -30% to -49%
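Secreted IL-1B measured by AlphaLISA bead assay after 16 h compound exposure of THP-1 cells; compounds (final up to 57.5 uM) added 1 h before LPS (250 ng/mL) and ATP (1.25 mM) stimulation; lower signal means less secretion.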
ATXN2 expr inh: inhibitors of ATXN2 expression. HEK-293 ATXN2-luciferase reporter, luminescence, 24 h. Potency, µM (doses to about 57 µM), actives largely listed as inhibitors. 0.72% of 360,000 active. AID 1745845; also: nearly all actives have a fitted effect of over 55% in size
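ATXN2-luciferase reporter cells (luciferase flanked by upstream and downstream ATXN2 gene portions) were treated 24 h at 37 °C with compounds at up to 57 uM. SteadyGlo luminescence gave expression; GF-AFC fluorescence gave viability.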
Each line names hits and unclear results; the compound was inactive in the other large screens. Hits are enriched below; roughly 4.8% of the tested compounds scored in any of these assays. Unless noted, calls follow the shape of the dose curve; as a rule, active = well fitted curve in the direction sought with a large enough effect; inconclusive = small, poorly fitted or top-dose-only effect, or another doubt; inactive = no such curve, though single readings can be large; an effect the other way counts as inactive or inconclusive.

COc1ccc(/C=C/c2ccc3ccccc3[n+]2C)cc1OC	none (no result: ATXN2 expr inh)
COc1ccccc1-c1ccnc(-n2ncc(C(=O)NCCc3cccnc3)c2C)n1	none (no result: USP2a inh, USP1 inh, IL1B secr inh, ATXN2 expr inh)
N#C/C(=C/c1ccccc1)C(=O)NCc1ccccc1	IL1B secr inh -77
O=c1[nH]c2ccccc2c(=O)n1CCCl	none (no result: USP2a inh, USP1 inh, IL1B secr inh)
O=C(Nc1ccccc1)N1CCN(c2cccc(C(F)(F)F)c2)CC1	IL1B secr inh -50
CN1CCN(c2ccc(NC(=O)c3ccc(Oc4ccccc4)cc3)cc2)CC1	IL1B secr inh -78
CC1=C(C(=O)N(C(C)C)C(C)C)CC(CC(=O)NCc2cccc3ccccc23)C(=O)N1Cc1ccc(F)cc1 (stereo not given)	S2 tox inconclusive, IL1B secr inh -68, ATXN2 expr inh inconclusive (no result: USP2a inh, USP1 inh)
Cc1ccccc1OCCNc1cc(N2CC(C)NC(C)C2)ccc1[N+](=O)[O-] (stereo not given)	S2 tox 23.8µM, IL1B secr inh inconclusive, ATXN2 expr inh inconclusive
Nc1ccc2c(c1)Cc1cc(N)c(Cl)cc1-2	none (no result: USP2a inh)
Cc1cccc(CN2C(=O)/C(=C\c3ccc(C(=O)NCCN4CCOCC4)cc3)Sc3ccccc32)c1	ATXN2 expr inh inconclusive
COc1cccc2[nH]c3c(N4CCc5ccccc5C4)ncnc3c12	IL1B secr inh inconclusive
COc1ccc(C(C(=O)NC2CCCCC2)N(C(=O)CCl)c2cccc(Cl)c2)cc1 (stereo not given)	S2 tox 7.08µM, IL1B secr inh -110.2, ATXN2 expr inh 6.31µM
O=C(O)c1cccc2c1C(=O)c1ccc(-c3ccc(Cl)c(C(F)(F)F)c3)cc1S2(=O)=O	IL1B secr inh -78
COc1ccc(C(=O)Nc2ccc(N3CCCC3)cc2)cc1	none
N=c1c2c(n(Cc3ccc([N+](=O)[O-])cc3)c3c1CCC3)CCCC2	none
CC(C)Oc1ccc(F)cc1-c1cc(C(=O)Nc2ccc(C(C)(C)C)cc2)[nH]n1	S2 tox inconclusive (no result: USP2a inh, USP1 inh)
Cc1ccc(-c2cc(C(=O)NCC3CCCO3)no2)cc1 (stereo not given)	none
CCNC(=S)N1CCC(Cc2ccccc2)CC1	none
COc1ccc(-c2oc(NC(=O)CCl)c(C#N)c2-c2ccc(OC)cc2)cc1	USP1 inh inconclusive, IL1B secr inh -93, ATXN2 expr inh 18µM (no result: S2 tox)
COc1cc(N(C(C)=O)c2ccc(O)cc2)c2ncccc2c1	none (no result: USP2a inh, S2 tox, ATXN2 expr inh)
CC(C)N(C(=O)N1CCN(c2ccnc3cc(Cl)ccc23)CC1)C(C)C	USP1 inh inconclusive, S2 tox inconclusive, IL1B secr inh -84.3, ATXN2 expr inh 25.1µM
O=c1[nH]nc(SCc2ccccc2Cl)n1-c1ccc2c(c1)OCCO2	none (no result: IL1B secr inh)
Cc1[nH]c(=O)c(C(=O)/C=C/c2ccccc2F)c2c1CCCC2	S2 tox 28.2µM, IL1B secr inh -97.2, ATXN2 expr inh 8.91µM
OC(CNCc1ccccc1F)(c1ccc(F)cc1)c1ccc(F)cc1	IL1B secr inh -80.2
CCCOc1ccc(C2CC(=O)Nc3c2c(C)nn3-c2nncc(-c3cccc(OC)c3)n2)cc1OC (stereo not given)	none (no result: USP2a inh, IL1B secr inh)
C[C@@H]1CCCCO[C@@H](CN(C)Cc2ccc(C(F)(F)F)cc2)[C@@H](C)CN([C@H](C)CO)C(=O)c2cc(N(C)C)ccc2O1	S2 tox 22.4µM, IL1B secr inh -53.0, ATXN2 expr inh inconclusive (no result: USP2a inh)
O=C(CCl)NCCN1C(=O)S/C(=C\c2cccnc2)C1=O	S2 tox inconclusive, IL1B secr inh -70
COc1ccc(NCc2n[nH]c(=O)c3ccccc23)cc1	none
CCCC(=O)N1CCCC(c2cc(C(=O)NCc3ccccc3)no2)C1 (stereo not given)	none (no result: USP2a inh, USP1 inh)
CN(C(=O)CSc1cc(C(=O)c2nccn2C)c2ccccc2n1)c1ccccc1	S2 tox inconclusive, IL1B secr inh -56
COc1ccc(Nc2nccc(-c3cccc(N)c3)n2)cc1	S2 tox inconclusive, IL1B secr inh -86.7
Cc1ccc(S(=O)(=O)CCN2CCN(c3ccccc3)CC2)cc1	none
COc1ccc2c(c1)Cc1sc(NC(=O)c3cccc(C)c3)nc1-2	USP1 inh 35.5µM (no result: USP2a inh, S2 tox, IL1B secr inh, ATXN2 expr inh)
COc1ccc(CN2CCN(C(=O)c3cccc4ccccc34)CC2)cc1OC	S2 tox inconclusive
Cc1ccc(-c2cnc(NC(=O)c3cccc(Br)c3)s2)c(C)c1	IL1B secr inh -58.1
c1ccc(CCNc2nc(-c3ccncc3)cs2)cc1	IL1B secr inh -60

High-throughput results: PubChem BioAssay, National Center for Advancing Translational Sciences (NCATS)
